An excerpt weighted towards active compounds, which were near 4.1% of everything screened.
LEDGF integ inh: blocks HIV-1 LEDGF/p75-dependent DNA integration. TR-FRET IN-LEDGF/p75 DNA integration, Eu/Cy5. inhibition, % at 3.7 µM. actives 0.64% (n = 370,000);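 active means inhibition above the screen-wide mean plus 3 SD, cut at about 13% in these data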;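 further: signal is the Cy5 over europium emission ratio at 671 and 618 nm; 0% = plate median of compound wells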
MBD2 inh: MBD2-methylated oligo binding inhibition. inhibition, % at 4.4 µM. Q9UBB5. TR-FRET, MBD2 binding to methylated oligonucleotide. AID 686964. actives 0.31% (n = 370,000); in the data active means inhibition above about 13%
Target sequence (Q9UBB5 whole entry, looked up): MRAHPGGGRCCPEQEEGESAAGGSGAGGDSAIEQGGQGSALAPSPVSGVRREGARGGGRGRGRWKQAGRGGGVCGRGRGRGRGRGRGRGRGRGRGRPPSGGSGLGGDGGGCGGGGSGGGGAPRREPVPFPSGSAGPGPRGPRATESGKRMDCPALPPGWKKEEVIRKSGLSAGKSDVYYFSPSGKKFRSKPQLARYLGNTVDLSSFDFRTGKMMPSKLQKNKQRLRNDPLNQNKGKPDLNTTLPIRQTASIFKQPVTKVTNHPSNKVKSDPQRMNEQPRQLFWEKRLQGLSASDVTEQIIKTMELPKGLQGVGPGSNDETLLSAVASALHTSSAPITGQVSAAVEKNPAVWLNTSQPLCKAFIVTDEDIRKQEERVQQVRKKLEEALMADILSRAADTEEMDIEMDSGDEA
PRMT1 FP inh: blocks human protein arginine methyltransferase 1; AID 652257; Q99873; recombinant PRMT1, activity-based probe fluorescence polarization; actives 1.3% (n = 370,000); inhibition, % at 2.79 µM;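 active means inhibition above about 21% made by adding two undisclosed values, limit read from the data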
ABHD5-PLIN5 inh: inhibitors of human ABHD5-perilipin-5 interaction. Q00G26+Q8WTS1. Split G. princeps luciferase complementation, luminescence, 4 h. inhibition, % at 4 µM. actives 0.78% (n = 360,000). AID 602281;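 active means inhibition above the mean inhibition across every tested compound plus 3 SD, cut at about 22% in these data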;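 further: 0% = DMSO only wells and the 100% control is not disclosed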
UHRF1 MBD2 ctr: blocks human UHRF1 binding to methylated DNA; Q96T88; UHRF1 binding to methylated oligo, TR-FRET; inhibition, % at 4.4 µM; actives 0.75% (n = 370,000); AID 687016; in the data active means inhibition above about 21%;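 further: UHRF1 SRA domain binding a hemimethylated CpG hairpin DNA probe; 0% = median of test compound wells and 100% = reference inhibitor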
rCAG binder: r(CAG) repeat RNA binding. TO-PRO-1 dye displacement fluorescence. inhibition, % at 3 µM. actives 1.3% (n = 370,000);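 active means inhibition above the plate cutoff, the mean of all test compounds on that plate plus 3 SD, cut at about 35% in these data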;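 further: 0% = DMSO alone and 100% = 100 µM mitoxantrone as full dye displacement; higher means more dye released from RNA so lower well fluorescence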
PRMT1 confirm: PRMT1 (human) inhibition, FP confirmation | shares compounds with PRMT1 FP inh | recombinant His-PRMT1, activity-based probe fluorescence polarization | inhibition, % at 2.79 µM | actives 42% (n = 3,300) | AID 687036;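 active means mean inhibition across replicates above the hit cutoff derived for the earlier primary screen, cut at about 22% in these data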
* hit, by the source's call; i = inactive; . = not tested or not shown.

SMILES | LEDGF integ inh | MBD2 inh | PRMT1 FP inh | ABHD5-PLIN5 inh | UHRF1 MBD2 ctr | rCAG binder | PRMT1 confirm
CN(c1ccccc1)S(=O)(=O)c1nnc(NC(=O)c2ccco2)s1 | -1 | 0 | 6 | 0 | 1 | 15 | .
CCc1nc(SCC(=O)c2cc(C)ccc2C)n[nH]1 | 0 | -4 | 14 | 0 | -1 | 1 | .
CCCCOCC1CN(CCCC)S(=O)(=O)c2c(NCc3cc(OC)c(OC)c(OC)c3)cccc2O1 (centres undefined) | 2 | 5 | 1 | . | 0 | 8 | .
O=C1CC(N2CCCCCC2)C(=O)N1c1ccc(F)cc1 (centres undefined) | 0 | 7 | 41* | 5 | 0 | -2 | 29*
COc1ccc2sc(/C=C/c3ccccc3O)[n+](C)c2c1 | -7 | -18 | 36* | -7 | -18 | -39 | 0
O=C(CCSc1ccccn1)c1ccccc1 | -2 | -3 | 52* | -10 | 1 | 0 | 24*
COc1ccc(CC(=O)n2[nH]c(=O)ccc2=O)cc1OC | 2 | 4 | 75* | 13 | -3 | 6 | 96*
CCOC(=O)c1ccc(N2C(=O)CC(N3CCC(O)(c4ccc(Cl)cc4)CC3)C2=O)cc1 (centres undefined) | 1 | -3 | 50* | 2 | 1 | 3 | 17
CN1CCc2cccc3c2[C@H]1Cc1ccc(O)c(O)c1-3 | 12 | 4 | 86* | -3 | 15 | 13 | 38*
O=C(NC1CCCCN(Cc2cccc(C(F)(F)F)c2)C1=O)c1ccc(-c2ccccc2)cc1 (centres undefined) | -1 | 2 | 2 | . | -1 | 4 | .
Cc1ccccc1CNC(=O)C1C2C=CC3(CN(Cc4ccccc4)C(=O)C13)O2 (centres undefined) | 3 | 4 | 4 | . | 0 | -1 | .
C=CCSC1=C(C#N)C(c2ccc(OCC)cc2)CC(=O)N1 (centres undefined) | -3 | 0 | 29* | -27 | 1 | 4 | 11
C[n+]1c2n(c3ccccc31)N=C(c1ccccc1)CS2 | -4 | -4 | 48* | -8 | -28 | 5 | 8
OCC1(Cc2cccc(C(F)(F)F)c2)CCN(Cc2cc3ccccc3o2)CC1 | -3 | 1 | -2 | 15 | -3 | -6 | .
O=C(O)/C=C/C(=O)Nc1ccccc1-c1ccccc1NC(=O)/C=C/C(=O)O | 5 | 0 | 53* | 14 | 6 | 4 | 26*
Cc1ccsc1C(=O)NNC(=O)c1ccncc1 | 1 | 6 | 31* | -1 | 0 | 0 | 1
CC(=O)OCCn1c2nc(=O)[nH]c(=O)c-2nc2cc(C)c(C)cc21 | 6 | -15 | 159* | -2 | -15 | i | 150*
COCc1[nH]nc2c1C(c1ccc3c(c1)OCO3)N(c1ccc(OC)cc1)C2=O (centres undefined) | -3 | 1 | 0 | . | 0 | 4 | .
COc1ccc2c3c([nH]c2c1)C1=NCC[C@]12c1ccccc1N=CN2CC3 | -1 | -7 | 3 | . | -3 | . | .
COc1ccc(C(=O)C[n+]2ccc3c(c2)nc(Cc2ccccc2)n3C)cc1 | 0 | 5 | 29* | . | 4 | 7 | 6
CN1C=CC2=C(C#N)C(N)C(C#N)(C#N)[C@H](c3ccccc3)[C@H]2C1 (some centres undefined) | -2 | -9 | 26* | -7 | -3 | -13 | 10
CCN(CC)c1ccc2cc(-c3nc(-c4ccc(OC)cc4)cs3)c(=O)oc2c1 | 0 | 2 | 45* | . | -6 | -310 | 78*
Cc1ccccc1Nc1n[nH]c(=S)s1 | -7 | 6 | 36* | -8 | 2 | 2 | 6
N#C/C(=C\c1ccc(-c2ccc([N+](=O)[O-])cc2)o1)C(=O)Nc1nc(-c2cccs2)cs1 | 2 | 2 | 1 | -1 | 0 | 10 | .
COc1cc(/C=C/C(=O)O)cc(S(=O)(=O)Nc2ccc3nc(C)sc3c2)c1OC | 5 | 0 | 25* | -4 | -2 | 18 | 28*
SMILES | LEDGF integ inh | MBD2 inh | PRMT1 FP inh | ABHD5-PLIN5 inh | UHRF1 MBD2 ctr | rCAG binder | PRMT1 confirm
N#Cc1cc2c([nH]c1=S)CCCC2 | -4 | 4 | 32* | -4 | 0 | -1 | 12
COc1ccc(/C=N/N=C2/NC(=O)C(CC(=O)O)S2)cc1OCc1ccc(Cl)cc1 (centres undefined) | -1 | 5 | 5 | 3 | 5 | 26 | .
Cc1ccc(/C=N/N2CCN(Cc3ccc(Cl)cc3)CC2)o1 | -2 | -2 | 42* | 21 | 6 | -5 | -7
CCC(C)c1c(O)nc(SCC(=O)c2ccccc2)[nH]c1=O (centres undefined) | 0 | 2 | 52* | -1 | 0 | 3 | 52*
Cc1ccnc(N=O)c1 | -3 | -2 | 45* | -20 | -9 | 3 | 55*
Cc1cc2c(cc1C)N(C(=O)CSc1nncn1C)C(C)(C)c1ssc(=S)c1-2 | -5 | 0 | 9 | 17 | -2 | -2 | .
CCC(CO)n1c(SCc2cc(=O)oc3cc(C)ccc23)nc2ccccc2c1=O (centres undefined) | 0 | 0 | 77* | 0 | 0 | -4 | 67*
O=C1NCCCC2c3c(cc(Br)c(O)c3Br)OC12N1CCOCC1 (centres undefined) | -5 | -2 | 27* | 6 | -3 | 0 | 3
Cc1ccc(C2NC(=O)c3n[nH]c(C)c32)cc1 (centres undefined) | 7 | -7 | -3 | . | -2 | 3 | .
CCOc1ccc(C2C3=C(CCCC3=O)Nc3ccc4ncccc4c32)cc1 (centres undefined) | 1 | -6 | -6 | 7 | -1 | 9 | .
Nc1n[nH]c2cc(=O)n(-c3cccc(C(F)(F)F)c3)nc12 | 1 | -6 | 9 | 3 | -2 | 4 | .
CCOC(=O)c1c(NC(=O)Nc2ccc(Cl)cc2)sc(C)c1C | 3 | -2 | 0 | -7 | 2 | 3 | .
COc1ccc(NC(=S)N(CCCN2CCOCC2)Cc2cn(C)c3ccccc23)cc1 | -1 | 0 | 2 | -2 | -1 | -3 | .
O=C1/C(=C/c2cccnc2)Sc2ccccc21 | -2 | 0 | 46* | 11 | -8 | 9 | 12
Cc1cc(O)cc(=O)n1-c1ccc(Cl)c(C(F)(F)F)c1 | -3 | -1 | -2 | . | 0 | 3 | .
COc1ccccc1NC(=O)/C=C\c1ccco1 | 0 | 3 | 18 | 19 | 0 | 12 | .
CC(C)(C)c1ccc(S(=O)(=O)N2CCCC(C(=O)NCc3cccs3)C2)cc1 (centres undefined) | -1 | -5 | -5 | . | -2 | 0 | .
O=C1/C(=C/c2ccccn2)SC(=S)N1c1ccc(O)cc1 | -4 | 2 | 7 | -2 | -1 | 3 | .
O=C1C=CC(=O)N1 | 2 | -1 | 78* | 18 | 3 | 3 | 87*

Screening data (PubChem BioAssay)
